Screening data deposited in PubChem BioAssay by Broad Institute.
The list is not random: actives were taken first. Their share in the collection is about 2.8%.
SIRT5 block = SIRT5 desuccinylase inhibitors, primary screen, biochemical, fluorescence imaging, single point, set 5; NAD-dependent protein deacylase sirtuin-5, mitochondrial (Homo sapiens), Q9NXA8; Purified SirT5, succinyl-peptide AMC, trypsin-coupled fluorescence; inhibition, % at 15 µM; 330,000 compounds, 1.1% hits; AID 652115, 2013; in the data active = inhibition above about 15%
FGF22 binding-1 = binders of human FGF22 protein, primary screen, FGF22 synaptogenesis inhibitor project, biophysical, thermal shift, single point. 340,000 compounds, 1.5% hits. recombinant FGF22 thermal shift, SYPRO orange fluorescence; percent of sucrose octasulfate shift, DMSO zero. activity (Tm shift, normalised), % at 9.99 µM;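 active = mean Tm shift, scaled 0 neutral to 100 positive control, at about 1.3% or above, every replicate too, limit read from the data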
dFosB act = activators of delta FosB homodimer, primary screen, biochemical, fluorescence polarization, TAMRA-CDK5 oligo, single point; 340,000 compounds, 0.99% hits; Protein FosB (Mus musculus), P13346; purified delta FosB; percent of positive-control signal above neutral wells; activation, % at 25 µM;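 active = mean activation above about 17%, with every replicate also reaching it, limit read from the data, passing the limit was not always enough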
Target sequence (P13346 whole entry, looked up): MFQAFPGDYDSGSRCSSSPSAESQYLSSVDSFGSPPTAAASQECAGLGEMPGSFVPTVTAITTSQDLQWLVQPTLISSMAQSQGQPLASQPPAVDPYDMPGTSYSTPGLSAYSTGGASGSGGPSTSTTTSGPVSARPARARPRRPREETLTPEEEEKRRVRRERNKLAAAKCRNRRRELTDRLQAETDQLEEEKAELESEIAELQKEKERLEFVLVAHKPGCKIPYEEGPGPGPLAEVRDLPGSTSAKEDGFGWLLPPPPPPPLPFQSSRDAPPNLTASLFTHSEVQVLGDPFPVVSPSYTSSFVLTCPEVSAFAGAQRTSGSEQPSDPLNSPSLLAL
PglD DTNB = C. jejuni PglD acetyltransferase inhibitors, primary screen, biochemical, DTNB colorimetric, single point | purified PglD enzyme, DTNB colorimetric CoA detection | inhibition, % at 12.5 µM | UDP-N-acetylbacillosamine N-acetyltransferase PglD (Campylobacter jejuni) | 360,000 compounds, 0.098% hits; in the data active = inhibition above about 16%, passing the limit was not always enough
CDK5 inh = inhibitors of human CDK5/p35 kinase, primary screen, biochemical, single concentration; Recombinant CDK5/p35, ADP-Glo luminescence, 60 min; inhibition, % at 10 µM; 330,000 compounds, 0.01% hits; AID 488839, 2010;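 active = highest replicate inhibition of at least 50% and at least 75% of replicates reaching 50%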;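 note: plate controls were DMSO neutral control for no effect and GW8510 at 10 µM for full effect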
PvdQ acylase = P. aeruginosa PvdQ acylase inhibitors, primary screen, biochemical, fluorescence, plate reader and imaging, single point. purified PvdQ acylase. inhibition, % at 10 µM. 340,000 compounds, 0.063% hits. AID 488965, 2010; in the data active = inhibition above about 30%, passing the limit was not always enough;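 note: 0% = vehicle neutral wells and 100% = reference inhibitor wells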
FGF22 binding-2 = binders of human FGF22 protein, dose response, FGF22 synaptogenesis inhibitor project, biophysical, thermal shift, cherry-pick retest; shares compounds with FGF22 binding-1; recombinant FGF22 thermal shift, SYPRO orange fluorescence; thermal shift activity, °C (ΔTm) at 38 µM; 1,000 compounds, 2% hits; AID 720646, 2013;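 active = fitted rise in melting shift crosses a set limit at or below the top valid dose tested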
FGF22 TSA = binders of human FGF22 protein, dose response, FGF22 synaptogenesis inhibitor project, biophysical, thermal shift, dry powder | Tm shift (activity), % at 38 µM | 50 tested, under 10 active | Thermal shift assay, SYPRO orange, melting temperature shift | AID 743017, 2013 | shares compounds with FGF22 binding-1;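 active = compounds whose fitted dose curve of melting temperature shift rises past a set threshold within the tested doses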
TSA no protein = compound-only thermal shift signal without protein, dose response, artefact control for FGF22 binder project, biochemical, cherry-picked samples, RT-PCR instrument. compound-only SYPRO orange thermal shift counter-screen, no protein. shares compounds with FGF22 binding-1. 1,000 compounds, 2% hits. AC50, µM (highest dose often 38 µM);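 active = rising signal whose fitted curve reaches the 0.54 level within the top valid dose, showing a melting point, actives reach about 13 µM in these data; inactive = the rest, including activity in the opposite direction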; note: value is where the raw curve crosses a fixed level and not half-maximal
An asterisk follows results filed as active; i = inactive; / = not tested or not shown; [ ] = dose if it differs, or a comment.

SMILES	SIRT5 block	FGF22 binding-1	dFosB act	PglD DTNB	CDK5 inh	PvdQ acylase	FGF22 binding-2	TSA no protein	others
COc1ccccc1NC(=O)N[C@H]1CC[C@H](CCn2cc(-c3ccccc3OC)nn2)O[C@H]1CO	4.0	1.7*	/	-3.9	/	/	-0.098[42 µM]	i
CO[C@@H](CN(C)S(=O)(=O)c1cccc(Cl)c1)[C@@H](C)CN([C@H](C)CO)S(=O)(=O)c1cccc(Cl)c1	0.7	1.6*	/	4.9	/	/	0.25[42 µM]	i
CO[C@H]1CN(C)C(=O)c2ccc(NC(C)=O)cc2OC[C@H](C)N(Cc2ccccc2F)C[C@@H]1C	-0.1	0.2	/	/	/	/	/	/
COc1ccc(NC(=O)N(C)C[C@H]2Oc3ccc(NC(=O)Nc4ccc(C(F)(F)F)cc4)cc3CC(=O)N([C@H](C)CO)C[C@H]2C)cc1	/	0.0	/	2.8	/	/	/	/
O=C(CC1CC1)N1CC2(C1)[C@H](c1ccccc1)[C@H](CO)N2C(=O)c1cnccn1	-2.3	1.4*	/	/	/	/	0.166[42 µM]	i
C[C@H](CO)N1C[C@H](C)[C@@H](CN(C)Cc2ccncc2)Oc2ccc(NC(=O)Nc3ccc4c(c3)OCO4)cc2CC1=O	-5.0	-0.1	/	2.7	/	/	/	/
CCN(CC)CCNC(=O)c1ccc(Sc2ccc(C)cc2)c(NC(C)=O)c1	-0.8	0.1	-1.9	/	0.9	4.9	/	/
Nc1nc(O)c(Sc2ccccc2[N+](=O)[O-])c(=O)[nH]1	-6.2	1.9*	1.8	1.4	2.4	1.3	0.026	i
O=C(Nc1cccnc1)c1ccc(NS(=O)(=O)c2cccc([N+](=O)[O-])c2)cc1	2.5	1.8*	-1.4	/	0.2	2.8	-0.141	i
C[C@@H]1CN([C@@H](C)CO)C(=O)c2cc(NC(=O)Cc3cn(C)c4ccccc34)ccc2O[C@H]1CN(C)S(C)(=O)=O	2.4	2.6*	/	-2.7	/	/	0.111[42 µM]	i
COc1ccc2c3c(n(C)c2c1)[C@H](CO)N(C(=O)C1CCCC1)CC31CN(Cc2cccc(F)c2)C1	/	-0.4	/	/	/	/	/	/
Cc1ccc(-c2ccc3c(c2)O[C@@H](CN(C)C(=O)CC2CC2)[C@H](C)CN([C@@H](C)CO)S3(=O)=O)cc1	3.5	-0.5	/	3.2	/	/	/	/
CC(C)(CNCc1ccccc1)NS(=O)(=O)c1ccc(Cl)cc1	-0.5	2.1*	-5.7	2.8	-0.1	-13.1	0.057	i
COc1cc(/C=N/NC(=O)c2cc3ccccc3[nH]2)ccc1O	-1.4	2.7*	-7.7	1.0	2.5	-9.2	0.241	i	FGF22 TSA=0.2
CN(C)c1ccc2c(c1)[C@@H]1C[C@H](CC(=O)NCc3cccc(F)c3)O[C@@H](CO)[C@@H]1O2	1.1	-0.6	/	-1.1	/	/	/	/
CCOC(=O)N1CCC(NCCNC(=O)c2ccc(Cl)cc2)CC1	/	/	1.8	4.2	0.3	4.7	/	/
CN1C(=O)c2cc(NC(=O)C3CCC3)ccc2OC[C@@H]2O[C@H](CC(=O)NCc3ccccc3F)CC[C@@H]21	0.5	-0.2	/	/	/	/	/	/
CCCn1c(CCC(=O)O)nc2cc(S(=O)(=O)N3CCCC3)ccc21	-0.8	29.8*	2.4	-7.9	-0.1	-7.2	0.088	i
COC(=O)c1cn(NC(=O)Cc2ccccc2OC)c(=O)c2ccccc12	0.4	2.1*	-0.7	-1.0	-0.2	5.8	0.046	i
CCC(=O)N1CCC2(CC1)CN(S(=O)(=O)c1ccccc1)[C@@H](CO)c1[nH]c3cc(OC)ccc3c12	2.2	0.0	/	/	/	/	/	/
CCCn1c(=O)[nH]c(=O)c2c1nc(-c1cccs1)n2CCOC	-6.9	4.7*	-2.5	-10.1	-1.4	-1.2	0.148	i
